Compounds with a hit are over-represented: about 3.3% of the library has one in this group of screens.
INS-1E GSIS act: primary screen for activators of insulin secretion dependent on glucose, INS-1E cells, GLuc reporter luminescence | INS-1E GLuc reporter insulin secretion, 2-3 h | activation, % at 16.6 µM | 370,000 tested, 0.61% active | AID 743287;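 active = lowest replicate activation of at least 40%, so every replicate reaches that level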;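 also: 0% = median of neutral control wells and 100% = median of IBMX positive control wells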
SIRT5 inh: inhibitors of human sirtuin-5 desuccinylase; Q9NXA8; Purified SirT5, succinyl-peptide AMC, trypsin-coupled fluorescence; inhibition, % at 15 µM; 330,000 tested, 1.1% active; in the data active = inhibition above about 15%
Target sequence (Q9NXA8 whole entry, looked up): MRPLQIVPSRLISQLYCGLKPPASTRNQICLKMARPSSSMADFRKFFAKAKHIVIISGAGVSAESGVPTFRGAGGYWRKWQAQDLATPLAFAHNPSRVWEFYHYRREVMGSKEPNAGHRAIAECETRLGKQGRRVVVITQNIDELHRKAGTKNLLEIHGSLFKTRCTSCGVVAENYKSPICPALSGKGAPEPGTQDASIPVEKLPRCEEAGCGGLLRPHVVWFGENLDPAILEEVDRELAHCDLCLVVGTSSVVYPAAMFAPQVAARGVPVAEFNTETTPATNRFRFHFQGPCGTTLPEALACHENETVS
ERAP1 HTS inh: inhibitors of human ERAP1 aminopeptidase; Q9NZ08; recombinant ERAP1, Leu-AMC fluorescence, 60 min; inhibition, % at 10.7 µM; 340,000 tested, 0.15% active;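 active = mean replicate inhibition of at least 30%, or all replicates individually reaching that 30% level; inactive = mean below 30% and not every replicate reaching it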;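 also: 0% = neutral control wells and 100% = L-leucinethiol positive control wells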
CASP6 VEID inh: caspase-6 (human) enzyme inhibition; P55212; purified caspase-6, Z-VEID-R110 cleavage fluorescence; inhibition, % at 12.5 µM; 350,000 tested, 0.53% active; AID 686996;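 active = mean inhibition across replicates at least about 35%, with every replicate also reaching that limit, limit read from the data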;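 also: 0% = median of neutral control wells and 100% = no fluorescence left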
FGF22 binding-1: shifts melting point of recombinant human FGF22 | recombinant FGF22 thermal shift, SYPRO orange fluorescence; percent of sucrose octasulfate shift, DMSO zero | activity (Tm shift, normalised), % at 9.99 µM | 340,000 tested, 1.5% active;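 active = mean Tm shift, scaled 0 neutral to 100 positive control, at about 1.3% or above, every replicate too, limit read from the data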
Target sequence (Q9HCT0 whole entry, looked up): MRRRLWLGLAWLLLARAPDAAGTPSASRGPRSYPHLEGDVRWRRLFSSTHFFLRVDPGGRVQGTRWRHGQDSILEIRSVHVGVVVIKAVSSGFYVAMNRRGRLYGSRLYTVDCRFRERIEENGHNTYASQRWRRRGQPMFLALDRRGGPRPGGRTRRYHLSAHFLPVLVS
FGF22 binding-2: FGF22 (human) binding in thermal shift | shares compounds with FGF22 binding-1 | recombinant FGF22 thermal shift, SYPRO orange fluorescence | 1,000 tested, 2% active | thermal shift activity, °C (ΔTm) at 38 µM;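 active = fitted rise in melting shift crosses a set limit at or below the top valid dose tested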
SYPRO no-protein: shows thermal shift signal without protein, FGF22 counter-screen. shares compounds with FGF22 binding-1. compound-only SYPRO orange thermal shift counter-screen, no protein. AC50, µM (highest dose often 38 µM). 1,000 tested, 2% active;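 active = rising signal whose fitted curve reaches the 0.54 level within the top valid dose, showing a melting point, actives reach about 13 µM in these data; inactive = the rest, including activity in the opposite direction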; also: value is where the raw curve crosses a fixed level and not half-maximal
The depositor's hits bear a star; [ ] = another dose, or the depositor's remark.

What do the screens show for `C[C@H]1CN([C@@H](C)CO)C(=O)c2cc(NC(=O)C3CC3)ccc2O[C@@H]1CN(C)C(=O)Nc1ccc2c(c1)OCO2`?
INS-1E GSIS act: 1; SIRT5 inh: 2; ERAP1 HTS inh: 0; CASP6 VEID inh: 1; FGF22 binding-1: 0

How did COC(=O)CCC(=O)Nc1ccc(NC(=O)CCC(=O)OC)cc1 do in these assays?
INS-1E GSIS act: 1

What do the screens show for `O=C(C[C@@H]1CC[C@H]2[C@@H](COC[C@@H](O)CN2S(=O)(=O)c2cccc(F)c2)O1)Nc1ccccc1`?
INS-1E GSIS act: 4; FGF22 binding-1: 2.3*; FGF22 binding-2: -1.1; SYPRO no-protein: inactive

Results for O=C(C1CCCCC1)N1[C@@H]2CN(S(=O)(=O)c3ccccc3)c3ccccc3[C@@H]2[C@@H]1CO ?
INS-1E GSIS act: -7; SIRT5 inh: 1; ERAP1 HTS inh: 3; CASP6 VEID inh: 3; FGF22 binding-1: 0

What do the screens show for `O=C(C[C@@H]1CC[C@H]2[C@@H](COC[C@@H](O)CN2C(=O)c2ccc(F)cc2)O1)NCc1cccc(F)c1`?
INS-1E GSIS act: 0; SIRT5 inh: -3; ERAP1 HTS inh: 0; CASP6 VEID inh: -1; FGF22 binding-1: 1.5*; FGF22 binding-2: 0.035; SYPRO no-protein: inactive

How did O=C(C[C@@H]1C[C@@H]2c3cc(NC(=O)Cc4ccncc4)ccc3O[C@@H]2[C@H](CO)O1)NCC1CC1 do in these assays?
INS-1E GSIS act: -1; SIRT5 inh: -1; ERAP1 HTS inh: -1; CASP6 VEID inh: 1; FGF22 binding-1: 0

How did O=C(Nc1ccc(Cl)cc1)N[C@H]1CC[C@H](CCNC(=O)c2cc(Cl)cc(Cl)c2)O[C@@H]1CO do in these assays?
INS-1E GSIS act: -1; SIRT5 inh: -1; ERAP1 HTS inh: 0; CASP6 VEID inh: 2; FGF22 binding-1: 2.5*; FGF22 binding-2: -0.3; SYPRO no-protein: inactive

How did C[C@H](CO)N1C[C@H](C)[C@H](CN(C)C(=O)Nc2cccc3ccccc23)OCCCC[C@H](C)Oc2ccc(NC(=O)c3ccncc3)cc2C1=O do in these assays?
INS-1E GSIS act: 5; SIRT5 inh: 9; ERAP1 HTS inh: -6; CASP6 VEID inh: 0; FGF22 binding-1: 0

Results for COc1cccc(-c2nc(CCl)cs2)c1 ?
INS-1E GSIS act: -1; SIRT5 inh: -2; ERAP1 HTS inh: -3; CASP6 VEID inh: -4; FGF22 binding-1: 0

Results for Cc1ccc(S(=O)(=O)N[C@H]2CC[C@@H](CC(=O)NCCc3ccncc3)O[C@@H]2CO)cc1 ?
INS-1E GSIS act: 16; SIRT5 inh: -1; ERAP1 HTS inh: 1; CASP6 VEID inh: 0; FGF22 binding-1: 0

How did CCN(CC)CCSc1nc(O)c(Cc2ccccc2)c(=O)n1-c1ccccc1 do in these assays?
INS-1E GSIS act: 11; ERAP1 HTS inh: -3; CASP6 VEID inh: 0; FGF22 binding-1: 0

Results for COc1ccc(CCNC(=O)c2cc(C3CC3)on2)cc1OC ?
INS-1E GSIS act: 21; SIRT5 inh: -5; CASP6 VEID inh: -2; FGF22 binding-1: 0

How did O=C(C[C@@H]1C[C@H]2c3cc(NC(=O)NC4CCCCC4)ccc3O[C@H]2[C@@H](CO)O1)NCC1CC1 do in these assays?
INS-1E GSIS act: -3; SIRT5 inh: -2; ERAP1 HTS inh: -3; CASP6 VEID inh: -1; FGF22 binding-1: 0

How did COc1ccc(S(=O)(=O)N(C)C[C@H]2Oc3ccc(NC(=O)NC4CCCCC4)cc3C(=O)N([C@@H](C)CO)C[C@H]2C)cc1 do in these assays?
SIRT5 inh: 1; ERAP1 HTS inh: 0; CASP6 VEID inh: -2; FGF22 binding-1: 0

How did NS(=O)(=O)c1ccc(-c2ccc(/C=C3\C(=O)Nc4cc(Cl)ccc43)o2)cc1 do in these assays?
INS-1E GSIS act: -8; SIRT5 inh: -5; ERAP1 HTS inh: 0; CASP6 VEID inh: 2; FGF22 binding-1: 0

How did CCOC(=O)CSc1ccc(C(=O)Nc2ccc(Cl)cc2)cn1 do in these assays?
INS-1E GSIS act: -6; SIRT5 inh: -2; ERAP1 HTS inh: -1; CASP6 VEID inh: 1; FGF22 binding-1: 0

How did CCC(=O)Nc1ccc2c(c1)C(=O)N(C)C[C@@H](OC)[C@@H](C)CN(CC1CCCCC1)[C@@H](C)CO2 do in these assays?
INS-1E GSIS act: 8; SIRT5 inh: 8; ERAP1 HTS inh: -4; FGF22 binding-1: 0

How did S=C(Nc1ccc(N2CCOCC2)cc1)Nc1ccc2snnc2c1 do in these assays?
INS-1E GSIS act: -13; SIRT5 inh: -6; ERAP1 HTS inh: 0; CASP6 VEID inh: 9; FGF22 binding-1: 1.6*; FGF22 binding-2: -0.23; SYPRO no-protein: inactive

Results for CCOCCCNS(=O)(=O)c1ccc(NC(=O)c2ccccc2)cc1 ?
INS-1E GSIS act: 4; SIRT5 inh: -5; ERAP1 HTS inh: -2; CASP6 VEID inh: 2; FGF22 binding-1: 1.8*; FGF22 binding-2: 0.028; SYPRO no-protein: inactive

How did CC(OC(=O)c1ccccc1)C(=O)NCCC1=CCCCC1 (centres undefined) do in these assays?
INS-1E GSIS act: -1; SIRT5 inh: -3; ERAP1 HTS inh: -1; CASP6 VEID inh: 3; FGF22 binding-1: 1.6*; FGF22 binding-2: 0.12; SYPRO no-protein: inactive

Results for Cc1ccc(S(=O)(=O)N(C)C[C@H]2Oc3ccc(NC(=O)Cc4ccccc4)cc3CC(=O)N([C@@H](C)CO)C[C@@H]2C)cc1 ?
INS-1E GSIS act: -12; ERAP1 HTS inh: 2; CASP6 VEID inh: 0; FGF22 binding-1: 0

What do the screens show for `O=C(NC1CCCCC1)N1CC(=O)N2[C@H](CO)[C@H](c3ccc(-c4cccc(F)c4)cc3)[C@H]2C1`?
INS-1E GSIS act: -22; SIRT5 inh: -1; ERAP1 HTS inh: 0; CASP6 VEID inh: 2; FGF22 binding-1: 1.4*; FGF22 binding-2: 0.29[42 µM]; SYPRO no-protein: inactive

How did O=C1Cc2ccccc2C(=O)N1c1cccc(Cl)c1 do in these assays?
INS-1E GSIS act: 12; SIRT5 inh: 3; ERAP1 HTS inh: -2; CASP6 VEID inh: 35*; FGF22 binding-1: 2.2*; FGF22 binding-2: 0.02; SYPRO no-protein: inactive

Results for CC(=O)c1cccc(NC(=O)C2CCCN2S(=O)(=O)c2cccs2)c1 (centres undefined) ?
INS-1E GSIS act: 2; SIRT5 inh: -3; ERAP1 HTS inh: 10; CASP6 VEID inh: 2; FGF22 binding-1: 17*; FGF22 binding-2: -0.082; SYPRO no-protein: inactive
